Measured values taken from ChEMBL document CHEMBL4513216, “Probing the Open Global Health Chemical Diversity Library for Multistage-Active Starting Points for Next-Generation Antimalarials” (ACS Infect Dis, 2020).
Among all 68,000 compounds or so, about 2,700 (4%) showed an effect of 50% or more. The sample as a whole holds a higher share of strong results than the screen did.

System: Plasmodium berghei
Test: Screen against P. berghei liver stage (PbLuc), transformed with Luciferase, at 2uM
Type: functional, HepG2
Conditions: tested at 2 uM

Structure (SMILES) | INHIBITION [%]
Cc1cc(C)nc(N2CCC(C(=O)Nc3n[nH]c(C(C)C)n3)CC2)n1 | 19.84
CCn1cc(CN2C[C@@H]3CCCN3C[C@H]2CCSC)cn1 | -25.95
CC(=O)N1CCN(Cc2ccncc2)CC2(CC(=O)N(C)C2)C1 (stereo not given) | 3.49
c1ccc(-c2nnn3c2COC(CNCC2CC2)C3)cc1 (stereo not given) | 14.48
Cc1ccc(OCCC(=O)N2CCC(c3nncn3C)CC2)c(C)c1 | 7.74
O=C1CCC2(CCCN(C(=O)Cc3ccccc3)C2)N1 (stereo not given) | 60.05
OC1(c2ccc(F)cc2)CCN(Cc2ccccc2N2CCCC2)CC1 | 58.02
OCC1(O)CCN(c2ccnc3c(C(F)(F)F)cccc23)CC1 | -100.41
Cc1cc(C(=O)N2CCC3(CC2)CN(CCN(C)C)C(=O)O3)nc(C)n1 | 59.03
NCc1cnc(Nc2ccccc2)nc1 | 16.87
COc1ncccc1CNC(=O)c1ccco1 | 51.46
O=C1[C@H]2CN(CC3CC3)C[C@H]2CN1Cc1cccc(F)c1 | 26.52
O=C([C@@H]1CCO[C@@H]2CCN(Cc3cccs3)C[C@H]21)N1CCCCO1 | 27.44
COc1ccccc1OC1(C(=O)O)CCN(c2nccnc2C)CC1 | 1.34
Cc1nc(NCC23CCCN2CCC3)cc(C2CCCNC2)n1 (stereo not given) | 35.46
CC(CNC(=O)c1ccncc1F)Oc1ccc(F)cc1 (stereo not given) | 23.79
COCc1cc(NCCc2ccc(S(N)(=O)=O)cc2)n2nccc2n1 | 32.88
Cc1ccc2c(c1)C(=O)NCC1(CCN(C(=O)c3cnccn3)CC1)O2 | 64.07
O=C(C1CC(=O)N(c2ccccc2Br)C1)N1CCCCCC1 (stereo not given) | 57.51
Cc1cc(-c2nccn2CCN2CCCCC2CO)oc1C (stereo not given) | 47.04
CN1C(=O)c2ccc(C(=O)N(Cc3cnn(C)c3)C3CC3)cc2C1=O | 21.14
CC(=O)N1CCOC(c2cncc(CCC(=O)N(C)C)n2)C1 (stereo not given) | -26.69
Cc1ccc(-c2cc(CN3CCc4cnc(C)nc4C3)on2)cc1 | -34.82
Cc1cc(N2CCc3c(ncn3C3CC3)C2)nc(N)n1 | -25.22

Structure (SMILES) | INHIBITION [%]
CN(CCc1ccncc1)CCc1nccs1 | 78.24
CCN(CC)C(=O)CNC(=O)N1CCC(c2ccc(OC)cc2)C1 (stereo not given) | 26.44
COc1ccc(CC2CN(C(=O)c3coc(C)n3)CCO2)cc1 (stereo not given) | -10.03
CCn1cc(NC(=O)NC2CCCc3c2cnn3CCO)cn1 (stereo not given) | 56.57
Cc1nc2c(c(NCC3Cc4ccccc4CN3C)n1)CCNCC2 (stereo not given) | 43.44
CCN(Cc1ccncc1)CC1(O)CCN(C(=O)c2cccc(C)c2)C1 (stereo not given) | 45.73
CCn1cnnc1CNC(=O)N1CCC(O)CC1 | -0.05
Cc1cnc2c(c1NCc1cccnc1)c(=O)n(C)c(=O)n2C | 63.23
Cc1ccncc1CN1CCOCC1c1[nH]ncc1C (stereo not given) | 5.01
Cc1nnc2n1CCN(C(=O)c1cnc3c(cnn3C(C)C)c1)C2 | 17.48
O=C(c1ccc2c(c1)OCCCO2)N1CCCC(n2ccnc2)C1 (stereo not given) | 11.95
CCn1cc(CN2CCCC(c3[nH]ncc3-c3ccc(C)cc3)C2)cn1 (stereo not given) | -20.72
CCC(O)CN1CCN(C(=O)c2cccn2Cc2ccncc2)CC1 (stereo not given) | -21.72
CN(C)CCN1C[C@@H]2OCCN(Cc3cnn(C)c3)[C@@H]2C1 | 33.4
COCc1nc(CNc2cc(C)on2)cs1 | -65.51
CCc1nc(CN(C(C)=O)C2CCN(CCc3ccncc3)C2)no1 (stereo not given) | -21.22
CO[C@H]1CN(C(=O)c2cn3cc(C)ccc3n2)CC[C@@]12CCCO2 | 80.88
COC(=O)[C@H](CSC)Nc1nc(C2CCCC2)nc2c1cnn2C | 43.28
COCCn1ccnc1C1CCCN(C(=O)CSc2nnc(C)o2)C1 (stereo not given) | -7.17
CC(=O)N[C@H]1CCO[C@@H](c2cccc(NC(=O)Cc3ccccc3)c2)C1 | 0.93
CN(c1ccc(CNC(=O)c2c[nH]c(=O)c(Cl)c2)cc1)C1CCCCC1 | -20.64
Cc1cc(C)n(-c2ccc(N3CCC4(CC3)OCC(C)O4)nc2)n1 (stereo not given) | -11.55
Cc1ccc(NS(=O)(=O)c2cc3c(c(C(=O)O)c2)OCCO3)cc1C | -19.1
CC(C)Cc1cc(C(=O)NC(C)C)[nH]n1 | 31.66

Structure (SMILES) | INHIBITION [%]
Cc1ncsc1CCN(C)C(=O)c1ccc(Cn2cnnn2)cc1 | 89.46
Cc1oc(C(C)C)cc1C(=O)N1CCN(c2cnn(C)c(=O)c2)CC1 | 86.36
Cc1cccc(S(=O)(=O)N2C[C@@H]3C[C@H](C(=O)NC4CCC4)[C@H](C2)O3)c1 | 12.57
CNc1nc(CNC(=O)Nc2cccc(Cl)c2OC)cs1 | -4.43
O=C(c1cccnc1Oc1ccc(Cl)cc1)N1CC[C@@H](O)C1 | 18.2
CC(C(=O)NCc1ccc(F)cc1)N(C)CCN1CCOCC1 (stereo not given) | 10.71
CNC(=O)C1(C)CN(S(=O)(=O)c2cccc(OC)c2)CCO1 (stereo not given) | -4.78
COC1CC2(CCN(Cc3nccn3C)CC2)C1 | 52.66
CCc1nnc(CNC(=O)CCC2CCCN(C)C2)s1 (stereo not given) | 52.47
OCCOc1ccc(NCc2cc(F)cc3cccnc23)cn1 | 45.56
CC(C)NC(=O)O[C@H]1COCCN(c2nc3ccccc3s2)C1 | 41.93
Cc1noc2nc(C3CCN(Cc4ccncc4)CC3)cc(C(F)F)c12 | 17.51
COC(=O)CC(NC(=O)c1ccccc1OC)c1cccs1 (stereo not given) | 53.58
Cc1cc(NC(=O)c2ccc(F)cc2Cl)n(C)n1 | 56.53
O=C1NCC2(CCCN(Cc3cccnc3)C2)Oc2ccccc21 (stereo not given) | 24.06
Cc1c(C(=O)N2CC(C)(C)C2(C)C)nnn1-c1cccc2cnccc12 | -107.15
CC1CN(Cc2noc(C3CC3)n2)CCN1Cc1nccn1C (stereo not given) | 14.82
CCOc1c(Br)cc(C2c3c(n[nH]c3C)N=C3COC(=O)C32)cc1OC (stereo not given) | -54.78
O=C(NCc1cccnc1)Nc1cc(C(F)(F)F)c[nH]c1=O | -13.92
COc1ccccc1S(=O)(=O)N1CCN(C)[C@@H]2CS(=O)(=O)C[C@@H]21 | 40.88
Cc1nc(C)n(CC2CCCN2CCCOc2ccc(F)cc2)n1 (stereo not given) | -8.1
Cc1cnc2n(c1=O)CC(C(=O)NCc1ccccc1Cl)CS2 (stereo not given) | 39.58
